MsrA inh = bovine MsrA enzyme inhibitors, primary screen, biochemical, absorbance, HTS; Methionine sulfoxide reductase A (Bos taurus); purified bovine MsrA, absorbance read-out; inhibition, % at 15.5 µM; 0.75% of 360,000 active; in the data active = inhibition above about 4.5%
rCAG binder = binders of r(CAG) RNA repeats, primary screen, biochemical, fluorescence; r(CAG) RNA repeat, TO-PRO-1 dye displacement fluorescence; inhibition, % at 3 µM; AID 651821, 2012; 1.3% of 370,000 active;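 active = inhibition above the plate cutoff, the mean of all test compounds on that plate plus 3 SD, cut at about 35% in these data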;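 also: higher means more dye released from RNA so lower well fluorescence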
HGIII-sPLA2 inh = human group III sPLA2 inhibitors, primary screen, biochemical, QFRET, BODIPY PC-A2 liposome substrate. 0.56% of 370,000 active. QFRET BODIPY PC-A2 liposome hydrolysis, fluorescence. inhibition, % at 12.2 µM;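 active = inhibition above mean plus 3 SD of compounds lying within the high and low control bounds, cut at about 19% in these data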
Target sequence (Q9NZ20 whole entry, looked up): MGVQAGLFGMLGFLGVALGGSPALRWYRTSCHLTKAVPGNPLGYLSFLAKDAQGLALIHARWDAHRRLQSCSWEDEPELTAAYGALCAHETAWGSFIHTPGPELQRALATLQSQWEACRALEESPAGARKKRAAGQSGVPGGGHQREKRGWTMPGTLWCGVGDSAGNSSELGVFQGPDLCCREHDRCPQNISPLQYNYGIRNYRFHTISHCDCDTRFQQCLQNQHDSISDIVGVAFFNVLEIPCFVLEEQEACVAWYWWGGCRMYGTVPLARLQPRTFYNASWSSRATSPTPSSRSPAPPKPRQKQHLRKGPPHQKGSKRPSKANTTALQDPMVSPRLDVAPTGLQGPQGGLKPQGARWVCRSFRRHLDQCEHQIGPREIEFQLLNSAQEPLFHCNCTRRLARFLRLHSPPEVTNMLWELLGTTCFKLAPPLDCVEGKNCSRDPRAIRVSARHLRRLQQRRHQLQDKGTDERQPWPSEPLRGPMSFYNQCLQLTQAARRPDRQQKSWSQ
bovine MsrA act = bovine MsrA enzyme activators, primary screen, biochemical, absorbance, HTS. Methionine sulfoxide reductase A (Bos taurus). purified bovine MsrA, absorbance read-out. activation, % at 10.6 µM. 0.3% of 360,000 active; in the data active = activation above about 7.5%
PG9 binder = binders of HIV-1 gp120 antibody PG9, primary screen, biochemical, TR-FRET. TR-FRET gp120-PG9 antibody binding. HIV-1 gp120 / PG9 antibody interaction. AID 624416, 2012. inhibition, % at 6.7 µM. 0.43% of 360,000 active; in the data active = inhibition above about 8.5%
MsrA activ conf = bovine MsrA activators, retest, confirmation, biochemical, absorbance, HTS; 12% of 1,000 active; purified bovine MsrA, absorbance read-out; AID 602270, 2012; activation, % at 10.6 µM; shares compounds with bovine MsrA act; in the data active = activation above about 4%;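 also: enzyme coupled to thioredoxin and thioredoxin reductase with NADPH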
Large screens that a line does not name were inactive (follow-up assays come after a bar, where shown). Shown are actives, neighbours in structure and some others; about 3.2% of the full set was active somewhere.

COc1cccc(-n2cn[nH]c2=S)c1	bovine MsrA act 7.8 | MsrA activ conf inactive
COc1cc2c(cc1OC)C(=O)C(Br)CC2 (centres undefined)	bovine MsrA act 14 (no result: MsrA inh, rCAG binder, HGIII-sPLA2 inh, PG9 binder) | MsrA activ conf inactive
O=C(Oc1ccc(Cl)c2cccnc12)N1CCCCC1	none
O=C(Nc1ccc(Cl)c(Cl)c1)C1CCCN(c2nnc(-n3cccc3)s2)C1 (centres undefined)	none (no result: MsrA inh, bovine MsrA act, PG9 binder)
Cc1[nH]c2ccccc2c1CC(=O)O	bovine MsrA act 13 | MsrA activ conf inactive
O=C(COc1ccccc1)Nc1nc2cc3c(cc2s1)OCCO3	none
CCOC(=O)CC[C@@H]1CC[C@]2(CCCN(Cc3ccc(Cl)cc3)C2)O1	none (no result: MsrA inh, bovine MsrA act, PG9 binder)
Cc1cccc(N2CCN(S(=O)(=O)c3ccc(-c4coc(C)n4)cc3)CC2C)c1 (centres undefined)	bovine MsrA act 7.7 | MsrA activ conf inactive
CC1(C(=O)Nc2ccccc2)CCN1C(=O)Cc1ccc(-c2ccccc2)cc1 (centres undefined)	bovine MsrA act 14 | MsrA activ conf 5.2
COc1ccc(C2CC(Cn3cc(C#N)c(=O)n(C)c3=O)ON2C)cc1 (centres undefined)	bovine MsrA act 9.3 | MsrA activ conf inactive
C/C(=N\NC(=O)c1ccc(N(C)C)cc1)c1ccc(C)cc1C	none
COC(=O)[C@]12C[C@H](CC(=O)N3CCCC3)C(=O)N(Cc3ccc4c(c3)OCO4)C1=C[C@H](C(C)C)O[C@@H]2C1CC1	none (no result: MsrA inh, bovine MsrA act, PG9 binder)
CC(=O)Nc1ccc(Nc2nc(-c3cc4ccccc4oc3=O)cs2)cc1	none
Cc1ccc(OCC(=O)N/N=C\c2c(C)[nH]n(-c3ccccc3)c2=O)c([N+](=O)[O-])c1	bovine MsrA act 10.9 | MsrA activ conf inactive
O=C(NC(=S)Nc1cccc([N+](=O)[O-])c1)c1ccco1	none
Cc1c2cnn(CC(=O)NCc3ccccn3)c(=O)c2c(C)n1Cc1ccccc1	bovine MsrA act 11.2 | MsrA activ conf inactive
O=C(C1=C(O)C(=O)N(CCCn2ccnc2)C1c1ccccc1)c1ccco1 (centres undefined)	none (no result: MsrA inh, rCAG binder, HGIII-sPLA2 inh, PG9 binder)
CCc1cc(-c2nnn(CCC3COCCO3)c2CC)ccc1-c1cn(Cc2ccccc2)nn1 (centres undefined)	none
Cc1ccc(C(=O)N/N=C\c2ccc(-c3ccc(Cl)cc3)o2)cn1	none
CCc1cccc(NC(=O)c2cccc3c2C(=O)N(C2CCCCC2)C3)c1	bovine MsrA act 8.6 (no result: MsrA inh, rCAG binder, HGIII-sPLA2 inh, PG9 binder) | MsrA activ conf inactive
Cc1cc(C)n(-c2ccc(C(=O)Nc3ccc4c(c3)OCO4)cc2)n1	bovine MsrA act 8.4 | MsrA activ conf inactive
CCC(Oc1ccccc1C)C(=O)N1CCCN(C)CC1 (centres undefined)	bovine MsrA act 14 | MsrA activ conf inactive
Cc1noc(C)c1S(=O)(=O)NC1CCN(Cc2ccccc2)CC1	bovine MsrA act 10 | MsrA activ conf inactive
Cc1c(Cl)cccc1-c1ccc(CNCc2ccccn2)o1	bovine MsrA act 7.7 | MsrA activ conf inactive
O=C(NNC1=Nc2ccccc2SC1)c1ccc(Cl)cc1	none
O=C1NC(Cc2ccccc2)c2nc3cc(F)c(F)cc3c(=O)n2-c2ncccc21 (centres undefined)	bovine MsrA act 9.7 | MsrA activ conf inactive
C=CCN1[C@H](C)COc2cc(N3CCCC3)ccc2S1(=O)=O	none (no result: MsrA inh, bovine MsrA act, PG9 binder)
CCOc1cccc(-c2nn3c(-c4cccc(C)c4)nnc3s2)c1	none (no result: MsrA inh, bovine MsrA act, PG9 binder)
CC1Cc2ccccc2N1C(=O)COC(=O)c1cccc(Br)c1 (centres undefined)	bovine MsrA act 23.8 | MsrA activ conf inactive
O=C(NNC1=Nc2ccccc2SC1)c1ccc(F)cc1	bovine MsrA act 7.7 | MsrA activ conf inactive
Cc1cccc(NC(=S)NNC(=O)CCn2nc(C)c([N+](=O)[O-])c2C)c1	none
O=C(N/N=C/c1ccccc1)c1cccc2ccccc12	none
Cc1ccc([C@H]2C(C(=O)O)=CC[C@@H](c3cccc(C)c3)N2S(=O)(=O)c2ccc(C)cc2)cc1	none
O=C(C(=O)N1CCC(CNS(=O)(=O)c2ccccc2OC(F)(F)F)CC1)c1cccs1	none (no result: bovine MsrA act)
CCCCCOC(=O)CCN1C(=O)/C(=C2\SC(=S)N(CCC(=O)OCCCCC)C2=O)SC1=S	none
CC/C(=N/NC(=O)c1ccc(Br)o1)c1ccc(Cl)cc1	bovine MsrA act 8.3 | MsrA activ conf inactive
CN(C)C(=O)NCCCC#Cc1ccccc1	none (no result: MsrA inh, bovine MsrA act, PG9 binder)
COc1ccc(/C=N/Nc2nnc(C)n2N)cc1OC	bovine MsrA act 9.0 | MsrA activ conf inactive
O=C1CCC2(CCC(c3ccccc3)CC2)N1CC[C@@H](O)c1ccccc1 (some centres undefined)	none (no result: MsrA inh, rCAG binder, bovine MsrA act, PG9 binder)
COCCN(C)C(=O)CC1C(=O)NCCN1CC(c1ccccc1)c1ccccc1 (centres undefined)	bovine MsrA act 11 | MsrA activ conf inactive
COc1cccc2c1NC(C(=O)O)C1CC=CC21 (centres undefined)	none (no result: MsrA inh, rCAG binder, HGIII-sPLA2 inh, PG9 binder)
Cc1cccc(NC(=O)c2ccccc2NC(=O)c2ccccc2)n1	bovine MsrA act 18 | MsrA activ conf inactive
O=C(Nc1ccc2ccccc2c1)C1CC2CCC1C2 (centres undefined)	none (no result: MsrA inh, rCAG binder, bovine MsrA act, PG9 binder)
CCc1ccc(NC(=O)CSc2nc3ccsc3c(=O)n2CCCCCC(=O)O)cc1	none
Cc1ccc(C)c(NS(=O)(=O)c2cc(C(=O)N3CCc4ccccc4C3)ccc2Cl)c1	bovine MsrA act 8.2 | MsrA activ conf inactive
C=C1CCC[C@]2(C)C[C@H]3OC(=O)C(CNCCN(CC)CC)[C@H]3CC12 (some centres undefined)	bovine MsrA act 8.4 | MsrA activ conf inactive
CC(=O)Nc1nnc(SCc2ccc(F)cc2)s1	none
Cc1cc(NS(=O)(=O)c2ccc(NC(=O)CCCC(=O)O)cc2)nc(C)n1	bovine MsrA act 8.2 | MsrA activ conf inactive
COc1ccc(-n2c(SCC(=O)NCCCSC)nnc2-c2ccncc2)cc1	none (no result: MsrA inh, bovine MsrA act, PG9 binder)
Cc1ccc(S(=O)(=O)Nc2cccc(-c3ccc4nnc(C)n4n3)c2)s1	bovine MsrA act 20 | MsrA activ conf inactive
COc1cccc(COc2ccccc2C2Nc3ccc(Br)cc3C(=O)N2NC(=O)c2ccncc2)c1 (centres undefined)	bovine MsrA act 18 | MsrA activ conf inactive
Cc1ccc(NC(=S)NNC(=O)Nc2ccccc2)cc1	none
Cc1cc(NS(=O)(=O)c2ccc(NC(=O)Cc3ccccc3)cc2)nc(C)n1	none
Clc1ccccc1N=Nc1ccccn1	bovine MsrA act 34 | MsrA activ conf inactive
CC1(C)CNC(=O)c2sc(N3CCCCC3)nc2C1	bovine MsrA act 8.0 | MsrA activ conf inactive
Cc1cnc(C(=O)OCC(=O)Nc2cccc3ccccc23)cn1	bovine MsrA act 13 | MsrA activ conf inactive
S=c1nccc(-c2ccc(Cl)cc2)[nH]1	bovine MsrA act 8.3 | MsrA activ conf inactive
